“And” between values parts separate entries of the source, which are not always exact repeats. Equal values may be shown once. Records with an inconclusive call do not appear. The source made the active and inactive calls. Unless noted, the call rests on the fitted dose curve; in most records, active means well fitted curve in the direction sought with a large enough effect in the repeat runs; inconclusive means weak or mixed curves; inactive means no such curve, though single readings can be large; an effect the other way counts as inactive or inconclusive.
What was measured:
[1] = qHTS assay to identify small molecule antagonists of the estrogen related receptor (ERR) signaling pathway from Tox21 library - cell viability counter screen (AID 1224834); further: nearly all actives have a fitted effect of over 30% in size
Summary of the method: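 CellTiter-Fluor fluorescence measured; ERR cells; 17.5 h compound incubation at 37 C; 30 min reagent step.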

[2] = biological target: Luciferin 4-monooxygenase (Photinus pyralis) (UniProt P08659); assay: qHTS assay to identify small molecule inhibitors of firefly luciferase (AID 1224835); further: nearly all actives have a fitted effect of over 25% in size
Summary of the method: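 Biochemical qHTS: compounds run as interplate titrations against purified firefly enzyme, with D-luciferin and ATP each at its KM concentration. Light output recorded by CCD imaging.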

[3] = qHTS assay to identify small molecule agonists of the constitutive androstane receptor (CAR) signaling pathway - cell viability counter screen (AID 1224836); further: nearly all actives have a fitted effect of over 45% in size
Summary of the method: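 HepG2-CYP2B6-hCAR, 2500 cells/well, 4 h pre-incubation; cpd 15 conc + PK11195 0.75 uM final; 23 h, 37 C/5% CO2; CellTiter-Fluor, fluorescence.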

[4] = qHTS assay to identify small molecule antagonists of the constitutive androstane receptor (CAR) signaling pathway - cell viability counter screen (AID 1224837); further: nearly all actives have a fitted effect of over 45% in size
Summary of the method: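 Using CellTiter-Fluor, viability is scored in HepG2 cells stably carrying hCAR and a 2.2kb CYP2B6 reporter after 23 hr compound exposure across 15 concentrations, with CITCO present at 50 nM.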

[5] = biological target: Nuclear receptor subfamily 1 group I member 3 (Homo sapiens) (UniProt Q14994); assay: qHTS assay to identify small molecule agonists of the constitutive androstane receptor (CAR) signaling pathway (AID 1224839);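 further: HepG2 cells stably carrying human CAR and a CYP2B6 luciferase reporter; nearly all actives have a fitted effect of over 15% in size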
Summary of the method: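 HepG2-CYP2B6-hCAR cells, 2500/well, 4 h pre-incubation; compounds 15 conc.; PK11195 0.75 uM final; 24 h, 37 C/5% CO2; ONE-Glo luciferase read.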

[6] = qHTS assay to identify small molecule antagonists of the estrogen related receptor signaling pathway with the pleiotropic PPARgamma coactivator (PGC) from Tox21 10K library - cell viability counter screen (AID 1224840; active means well fitted cell-killing curve with a large enough effect in the repeat runs, not every such curve was filed as active; further: nearly all actives have a fitted effect of over 40% in size)
Summary of the method: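 Here the PGC/ERR cells serve as a cytotoxicity control: they are exposed to compounds for 17.5 hours at 37 C, and live-cell signal is quantified using CellTiter-Fluor fluorescence.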

[7] = qHTS assay to identify small molecule antagonists of the estrogen related receptor signaling pathway with the pleiotropic PPARgamma coactivator (PGC) from Tox21 10K library (AID 1224841; call rule not given here; further: actives are mostly falling curves and most rising ones were filed inactive; nearly all actives have a fitted effect of over 50% in size)
Summary of the method: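 Each well held 2,000 PGC/ERR cells, pre-incubated six hours (37 C, 5% CO2). Test substances in DMSO were added by pin tool and left for 18 h at 37 C before luciferase detection by One-Glo.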

[8] = qHTS assay to identify small molecule agonists of the estrogen related receptor signaling pathway with the pleiotropic PPARgamma coactivator (PGC) from Tox21 10K library (AID 1224842); further: nearly all actives have a fitted effect of over 15% in size
Summary of the method: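 PGC/ERR reporter cell line, 2,000 cells per well, incubated 6 h at 37 C before 23 nL compound in DMSO was added. After 18 h at 37 C, One-Glo luminescence read following 30 min at room temperature.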

[9] = biological target: Thyrotropin receptor (Homo sapiens) (UniProt P16473); assay: qHTS assay to identify small molecule agonists of the thyroid stimulating hormone receptor (TSHR) signaling pathway (AID 1224843; calls by dose curve; further: nearly all actives have a fitted effect of over 45% in size)
Summary of the method: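 TSHR-HEK293 cells in agonist mode, 30 min room-temperature step, then cAMP measured by competitive HTRF (cAMP-d2 with anti-cAMP cryptate) after 1 h at room temperature. Tested at 15 concentrations in triplicate.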

[10] = qHTS assay to identify small molecule agonists of the hypoxia (HIF-1) signaling pathway - cell viability counter screen (AID 1224844; calls by dose curve; further: nearly all actives have a fitted effect of over 50% in size)
Summary of the method: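 Multiplexed with the HRE beta-lactamase assay, this viability read used CellTiter-Glo luminescence (30 min, RT) on HRE-bla ME-180 cells treated 17 hrs with compounds in 0.5% dialyzed FBS medium.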

[11] = qHTS assay to identify small molecule agonists of H2AX (AID 1224845; active means well fitted activation curve with a large enough effect in the signal ratio in the repeat runs, not every such curve was filed as active; the % refers to the signal ratio)
Summary of the method: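 Wild-type CHO-K1 cells, plated overnight, exposed 3hr at 37C to 15 concentrations (0.76% DMSO final). Lysed, then HTRF anti-pH2AX (S139) cryptate and anti-H2AX-d2 antibodies, 24 hr room temperature; 665/620 nm emission read.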

[12] = qHTS assay to identify small molecule agonists of the hypoxia (HIF-1) signaling pathway (AID 1224846; active means well fitted activation curve with a large enough effect in the signal ratio in the repeat runs, not every such curve was filed as active; the % refers to the signal ratio)
Summary of the method: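 Hypoxia-pathway activation was scored as increased beta-lactamase from an HRE-controlled reporter in ME-180 cells; plated at 2,000 cells per well with 0.5% dialyzed FBS, they were exposed 17 hrs to compounds and then given CCF4-AM.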

[13] = qHTS assay to identify small molecule antagonists of the estrogen related receptor (ERR) signaling pathway from Tox21 library (AID 1224848); further: nearly all actives have a fitted effect of over 50% in size
Summary of the method: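 ERR reporter cell line (from NTP) seeded 2,000 cells/well, rested 6 h at 37 C/5% CO2, then pin-dosed with compounds in DMSO. After 18 h at 37 C, ONE-Glo added; luminescence read after 30 min at room temperature.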

[14] = qHTS assay to identify small molecule agonists of the estrogen related receptor (ERR) signaling pathway from Tox21 library (AID 1224849; calls by dose curve; further: nearly all actives have a fitted effect of over 15% in size); conditions: ERR reporter cell line, ONE-Glo luciferase, 18 h; at 92.4 µM (top of the series)
Summary of the method: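 Six hours post-seeding at 37 C/5% CO2, ERR cells receive DMSO-solubilised compounds; after 18 h at 37 C, ONE-Glo reagent is applied and luminescence recorded.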

[15] = qHTS RealTime-Glo MT Cell Viability Assay in HepG2 cells - 24 hour (AID 1224867); further: nearly all actives have a fitted effect of over 50% in size
Summary of the method: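 Real-time, nonlytic viability: 600 HepG2 cells/well mixed with NanoLuc enzyme plus prosubstrate; 5 h settle, compound (DMSO) added by pintool; luminescence monitored over 40 h at 37 C.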

[16] = qHTS RealTime-Glo MT Cell Viability Assay in HEK293 cells - 32 hour (AID 1224868)
Summary of the method: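 Cells + reagent dispensed (600 cells/well, HEK293) → 5 h at 37 C/5% CO2 → 23 nL compound in DMSO pinned → 40 h at 37 C → luminescence read at 0, 8, 16, 24, 32, 40 h.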

[17] = A CellTox Green Cytotoxicity Assay to monitor cytotoxicity in HEK293 cells - 0 hour (AID 1224869); further: nearly all actives have a fitted effect of over 50% in size
Summary of the method: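 Seeding of HEK293 cells together with cytotoxicity dye preceded a 5 h incubation at 37 C/5% CO2. Test compounds in DMSO were then added and fluorescence monitored across 40 h.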

[18] = qHTS assay to identify small molecule agonists of H2AX - cell viability counter screen (AID 1224847; calls by dose curve; further: top concentration of the series differs between compounds; nearly all actives have a fitted effect of over 30% in size)
Summary of the method: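 Cells plated first: CHO-K1, 1000 per well in 10% FBS medium, incubated overnight at 37C. Then 15-point compound titration added (final DMSO 0.76%) for 3 hr. Finally CellTiter-Glo added and luminescence read.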

[19] = biological target: Nuclear receptor subfamily 1 group I member 3 (Homo sapiens) (UniProt Q14994); assay: qHTS assay to identify small molecule antagonists of the constitutive androstane receptor (CAR) signaling pathway (AID 1224838);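 further: HepG2 cells stably expressing hCAR with CYP2B6 luciferase reporter stimulated by CITCO; nearly all actives have a fitted effect of over 40% in size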
Summary of the method: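 Reporter luminescence was quantified after 24 h exposure of hCAR/CYP2B6-2.2kb double-stable HepG2 cells to compounds at 15 concentrations in the presence of 50 nM CITCO final.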
On the % scale 0 is the no-effect control and ±100 the full control effect.

Chain of Nuclear receptor subfamily 1 group I member 3 (Homo sapiens) (Q14994 whole entry, looked up): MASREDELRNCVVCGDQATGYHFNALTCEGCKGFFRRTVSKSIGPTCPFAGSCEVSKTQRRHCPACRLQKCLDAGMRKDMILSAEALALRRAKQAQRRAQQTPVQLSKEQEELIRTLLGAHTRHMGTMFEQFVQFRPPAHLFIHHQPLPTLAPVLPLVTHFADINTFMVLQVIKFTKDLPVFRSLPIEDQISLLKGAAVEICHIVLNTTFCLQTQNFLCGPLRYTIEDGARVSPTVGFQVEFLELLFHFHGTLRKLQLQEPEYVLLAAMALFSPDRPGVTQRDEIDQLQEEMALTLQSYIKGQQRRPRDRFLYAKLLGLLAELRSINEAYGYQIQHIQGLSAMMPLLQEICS
Chain of Luciferin 4-monooxygenase (Photinus pyralis) (P08659 whole entry, looked up): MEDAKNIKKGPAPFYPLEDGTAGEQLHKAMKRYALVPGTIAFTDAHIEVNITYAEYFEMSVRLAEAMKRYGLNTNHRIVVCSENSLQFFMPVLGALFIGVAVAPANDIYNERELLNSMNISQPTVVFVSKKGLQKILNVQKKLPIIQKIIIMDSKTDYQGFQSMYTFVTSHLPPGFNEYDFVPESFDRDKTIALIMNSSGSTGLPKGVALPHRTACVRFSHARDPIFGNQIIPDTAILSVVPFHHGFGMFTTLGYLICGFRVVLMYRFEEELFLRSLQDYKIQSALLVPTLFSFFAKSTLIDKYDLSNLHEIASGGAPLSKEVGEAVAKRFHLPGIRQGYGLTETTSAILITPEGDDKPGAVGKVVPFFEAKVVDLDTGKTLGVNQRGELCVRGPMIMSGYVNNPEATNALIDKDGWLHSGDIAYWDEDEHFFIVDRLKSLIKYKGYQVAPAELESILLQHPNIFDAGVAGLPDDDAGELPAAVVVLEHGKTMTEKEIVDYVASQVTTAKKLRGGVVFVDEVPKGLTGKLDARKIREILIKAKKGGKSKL
Chain of Thyrotropin receptor (Homo sapiens) (P16473 whole entry, looked up): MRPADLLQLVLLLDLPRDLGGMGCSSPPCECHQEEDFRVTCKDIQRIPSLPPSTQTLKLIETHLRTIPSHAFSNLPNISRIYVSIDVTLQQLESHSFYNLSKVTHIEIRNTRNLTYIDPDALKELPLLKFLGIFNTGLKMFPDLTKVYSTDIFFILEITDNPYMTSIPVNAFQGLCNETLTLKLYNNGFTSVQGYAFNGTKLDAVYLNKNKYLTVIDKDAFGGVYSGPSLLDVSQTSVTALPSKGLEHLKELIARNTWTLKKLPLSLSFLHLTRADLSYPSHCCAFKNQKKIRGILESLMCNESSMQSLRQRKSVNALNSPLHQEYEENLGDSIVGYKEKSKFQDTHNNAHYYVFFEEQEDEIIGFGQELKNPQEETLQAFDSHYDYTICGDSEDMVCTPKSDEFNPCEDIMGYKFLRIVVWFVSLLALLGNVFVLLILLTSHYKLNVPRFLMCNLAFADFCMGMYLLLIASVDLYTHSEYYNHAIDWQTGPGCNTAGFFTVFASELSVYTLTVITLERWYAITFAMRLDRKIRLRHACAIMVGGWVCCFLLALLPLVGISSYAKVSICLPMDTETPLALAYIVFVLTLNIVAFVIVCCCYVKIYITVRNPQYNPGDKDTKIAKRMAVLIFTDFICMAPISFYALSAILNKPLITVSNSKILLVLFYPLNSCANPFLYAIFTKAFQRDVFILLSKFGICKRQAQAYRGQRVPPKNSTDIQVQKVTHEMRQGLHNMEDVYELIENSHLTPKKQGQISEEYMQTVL

CCCCC(CC)COC(C)=O (centres undefined)
inactive: Potency [1] | Potency [2] | Potency [3] | Potency [4] | Potency [5] | Potency [6] | Potency [7] | Potency [8] | Potency [9] | Potency [10] | Potency [11] | outcome [12] | Potency [13] | activity change, positive = activation [14] 8.75% and 0.0839% | Potency [15] | Potency [16] | Potency [17]

CCCCCCCCC
inactive: Potency [1] | Potency [2] | Potency [3] | Potency [4] | Potency [5] | Potency [6] | Potency [9] | Potency [10] | Potency [11] | outcome [12] | Potency [18] | Potency [15] | Potency [16] | Potency [17]

Cc1ccc(C)c(C)c1
inactive: Potency [1] | Potency [2] | Potency [3] | Potency [4] | Potency [5] | Potency [6] | Potency [9] | Potency [10] | Potency [11] | outcome [12] | Potency [15] | Potency [16] | Potency [17]

CC[Si](OC(C)=O)(OC(C)=O)OC(C)=O
inactive: Potency [1] | Potency [2] | Potency [3] | Potency [4] | Potency [5] | Potency [6] | Potency [9] | Potency [10] | Potency [11] | outcome [12] | Potency [18] | Potency [15] | Potency [16] | Potency [17]

C[C@@H]1O[C@@H](OC[C@H]2O[C@@H](Oc3c(-c4ccc(O)c(O)c4)oc4cc(O)cc(O)c4c3=O)[C@H](O)[C@@H](O)[C@@H]2O)[C@H](O)[C@H](O)[C@H]1O
inactive: Potency [1] | Potency [2] | Potency [3] | Potency [4] | Potency [5] | Potency [6] | Potency [9] | Potency [10] | outcome [12] | Potency [18] | Potency [15] | Potency [16] | Potency [17]

NS(=O)(=O)c1cc2c(cc1Cl)NC=NS2(=O)=O
inactive: Potency [1] | Potency [2] | Potency [3] | Potency [4] | Potency [19] | Potency [6] | Potency [9] | Potency [10] | Potency [11] | outcome [12] | Potency [18] | Potency [15] | Potency [17]

COCC(C)O (centres undefined)
inactive: Potency [1] | Potency [2] | Potency [3] | Potency [4] | Potency [6] | Potency [7] | Potency [8] | Potency [9] | Potency [10] | Potency [11] | outcome [12] | Potency [18] | Potency [13] | activity change, positive = activation [14] -0.602% and 6.16% | Potency [15] | Potency [16] | Potency [17]

CCCCOCCOCCOC(=O)CCCCC(=O)OCCOCCOCCCC
inactive: Potency [1] | Potency [2] | Potency [3] | Potency [4] | Potency [5] | Potency [6] | Potency [10] | Potency [11] | outcome [12] | Potency [18] | Potency [15] | Potency [16] | Potency [17]
